The source made the active and inactive calls. How the source made its calls: active means hit-call score of the fitted dose curve at least 0.9, where 1 is the maximum; inactive means score below 0.9.

From PubChem BioAssay (EPA / NIEHS) come the findings set out here.

Assay [1] is described as follows: BSK_CASM3C_SRB: Viability Assessment in the BioMAP Diversity Plus: CASM3C Assay (AID 2283050).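 Further: cells exposed to compound for 24 h.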 As to conditions: primary human coronary artery smooth muscle cells.
Read-out in assay [2]: Thrombomodulin, THBD (gene 7056)
Briefly: BSK_CASM3C_Thrombomodulin: BioMAP Diversity Plus: CASM3C Assay for Thrombomodulin Biomarker Activity (AID 2283051).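 Further: thrombomodulin protein level measured by ELISA 24 h after dosing.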 As to conditions: primary human coronary artery smooth muscle cells; actives raise or lower the signal.

Read-out in assay [3]: Tissue Factor, F3 (gene 2152)
Briefly: BSK_CASM3C_TissueFactor: BioMAP Diversity Plus: CASM3C Assay for Tissue Factor Biomarker Activity (AID 2283052).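 Further: cell surface tissue factor protein level read by ELISA.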 As to conditions: primary human coronary artery smooth muscle cells; actives raise or lower the signal.

Read-out in assay [4]: Interferon-gamma inducible Protein 10 (IP10), CXCL10 (gene 3627)
The assay is described as follows: BSK_hDFCGF_IP10: BioMAP Diversity Plus: hDFCGF Assay for Interferon-gamma inducible Protein 10 (IP10) Biomarker Activity (AID 2283053). The note with it: primary human foreskin fibroblasts; actives raise or lower the signal. The essentials:
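Cells: human dermal foreskin fibroblasts. Exposure: 24 h post-dosing. Detection: IP-10 ELISA, with values expressed against DMSO controls and fitted in both directions.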

Read-out in assay [5]: Urokinase-type plasminogen activator receptor (uPAR), PLAUR (gene 5329)
Briefly: BSK_CASM3C_uPAR: BioMAP Diversity Plus: CASM3C Assay for Urokinase-type plasminogen activator receptor (uPAR) Biomarker Activity (AID 2283054).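 Further: cell-surface uPAR protein level quantified by ELISA.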 As to conditions: primary human coronary artery smooth muscle cells; actives raise or lower the signal.

Read-out in assay [6]: Vascular cell adhesion molecule 1 (VCAM1), VCAM1 (gene 7412)
Briefly: BSK_CASM3C_VCAM1: BioMAP Diversity Plus: CASM3C Assay for Vascular cell adhesion molecule 1 (VCAM1) Biomarker Activity (AID 2283055).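 Further: VCAM-1 protein level quantified by ELISA on the cells.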 The note with it: primary human coronary artery smooth muscle cells; actives raise or lower the signal.

Read-out in assay [7]: Collagen III, COL3A1 (gene 1281)
Briefly: BSK_hDFCGF_CollagenIII: BioMAP Diversity Plus: hDFCGF Assay for Collagen III Biomarker Activity (AID 2283056). As to conditions: primary human foreskin fibroblasts; actives raise or lower the signal. The essentials: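 Cells: human foreskin fibroblasts, primary. Dosing followed by 24 h incubation, then ELISA for collagen III. Both increases and decreases scored relative to DMSO.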

Read-out in assay [8]: Epidermal growth factor receptor (EGFR), EGFR (gene 1956)
Briefly: BSK_hDFCGF_EGFR: BioMAP Diversity Plus: hDFCGF Assay for Epidermal growth factor receptor (EGFR) Biomarker Activity (AID 2283057). The note with it: primary human foreskin fibroblasts; actives raise or lower the signal. An outline of the steps:
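Dosing human primary skin fibroblasts, then measuring surface EGFR by ELISA at 24 h, gives the endpoint; gains and losses relative to DMSO were fitted in both directions.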

Assay [9] in a line: BSK_hDFCGF_Proliferation: Cell Proliferation Assessment in the BioMAP Diversity Plus: hDFCGF Assay (AID 2283059).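 Further: curves fitted for both rise and fall of signal versus DMSO baseline.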 As to conditions: primary human foreskin fibroblasts. An outline of the steps: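 Steps: dose primary human dermal fibroblasts (foreskin); […] fix in 10% TCA; stain with 0.1% SRB; read 560 nm; fit gain or loss of signal against DMSO.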
Read-out in assay [10]: Macrophage colony-stimulating factor (MCSF), CSF1 (gene 1435)
Briefly: BSK_hDFCGF_MCSF: BioMAP Diversity Plus: hDFCGF Assay for Macrophage colony-stimulating factor (MCSF) Biomarker Activity (AID 2283060). The note with it: primary human foreskin fibroblasts; actives raise or lower the signal. An outline of the steps: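 M-CSF levels, determined by ELISA, are taken at 24 h after dosing human skin fibroblasts. Responses in either direction are fitted with DMSO serving as the baseline.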

Assay [11] is described as follows: BSK_hDFCGF_SRB: Viability Assessment in the BioMAP Diversity Plus: hDFCGF Assay (AID 2283061).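 Further: cells exposed to compound for 24 h before the read.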 The note with it: primary human foreskin fibroblasts. The essentials: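 Cells were dosed with test chemical, cultured 24 h, fixed with 10% TCA, then stained with 0.1% SRB and read at 560 nm. The fibroblasts were human foreskin primary cells, and DMSO served as baseline.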

Read-out in assay [12]: TIMP metallopeptidase inhibitor 1 (TIMP1), TIMP1 (gene 7076)
The assay is described as follows: BSK_hDFCGF_TIMP1: BioMAP Diversity Plus: hDFCGF Assay for TIMP metallopeptidase inhibitor 1 (TIMP1) Biomarker Activity (AID 2283062). As to conditions: primary human foreskin fibroblasts; actives raise or lower the signal. An outline of the steps: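 Fibroblasts from human foreskin are treated with test chemical and harvested at 24 h. TIMP-1 is quantified by ELISA, and gain or loss of signal is scored against DMSO.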

Read-out in assay [13]: Monokine induced gamma interferon (MIG), CXCL9 (gene 4283)
Briefly: BSK_hDFCGF_MIG: BioMAP Diversity Plus: hDFCGF Assay for Monokine induced gamma interferon (MIG) Biomarker Activity (AID 2283063). As to conditions: primary human foreskin fibroblasts; actives raise or lower the signal. An outline of the steps: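 MIG signal, determined by ELISA, reflects 24 h chemical exposure of human skin primary fibroblasts. DMSO serves as negative control and baseline.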

Read-out in assay [14]: Matrix Metallopeptidase 1 (MMP1), MMP1 (gene 4312)
Briefly: BSK_hDFCGF_MMP1: BioMAP Diversity Plus: hDFCGF Assay for Matrix Metallopeptidase 1 (MMP1) Biomarker Activity (AID 2283064). As to conditions: primary human foreskin fibroblasts; actives raise or lower the signal. The essentials: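 Human foreskin fibroblasts exposed to chemical for 24 h; MMP1 detected by ELISA, with DMSO as baseline for bidirectional fitting.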

Read-out in assay [15]: Vascular cell adhesion molecule 1 (VCAM1), VCAM1 (gene 7412)
The assay is described as follows: BSK_hDFCGF_VCAM1: BioMAP Diversity Plus: hDFCGF Assay for Vascular cell adhesion molecule 1 (VCAM1) Biomarker Activity (AID 2283065). As to conditions: primary human foreskin fibroblasts; actives raise or lower the signal. An outline of the steps:
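Cells are dosed, cultured for 24 h, then VCAM-1 is quantified by ELISA; signal increases and decreases are both fitted relative to DMSO.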

Read-out in assay [16]: Plasminogen activator inhibitor-1 (PAI1), SERPINE1 (gene 5054)
The assay is described as follows: BSK_hDFCGF_PAI1: BioMAP Diversity Plus: hDFCGF Assay for Plasminogen activator inhibitor-1 (PAI1) Biomarker Activity (AID 2283066). The note with it: primary human foreskin fibroblasts; actives raise or lower the signal. The essentials: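 Fibroblasts from human foreskin were treated with test chemical. After 24 h, PAI-1 was measured by ELISA. Activity was fitted in both directions relative to DMSO.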

Read-out in assay [17]: Interferon-gamma inducible Protein 10 (IP10), CXCL10 (gene 3627)
Briefly: BSK_KF3CT_IP10: BioMAP Diversity Plus: KF3CT Assay for Interferon-gamma inducible Protein 10 (IP10) Biomarker Activity (AID 2283068). As to conditions: primary human keratinocytes with fibroblasts; actives raise or lower the signal. The essentials:
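KF3CT co-culture (keratinocytes + foreskin fibroblasts), 24 h compound, IP-10 by ELISA; bidirectional fit vs DMSO baseline.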

Assay [18] is described as follows: BSK_KF3CT_SRB: Viability Assessment in the BioMAP Diversity Plus: KF3CT Assay (AID 2283069).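 Further: read 24 h after compound addition; fitted for both signal gain and loss against DMSO baseline.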 The note with it: primary human keratinocytes with fibroblasts. The essentials: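 Overt cytotoxicity is assessed as total protein by sulforhodamine B staining in parallel human skin co-cultures at 24 h after dosing. DMSO serves as negative control and baseline.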
Read-out in assay [19]: Intercellular Adhesion Molecule 1 (ICAM1), ICAM1 (gene 3383)
Briefly: BSK_KF3CT_ICAM1: BioMAP Diversity Plus: KF3CT Assay for Intercellular Adhesion Molecule 1 (ICAM1) Biomarker Activity (AID 2283067). The note with it: primary human keratinocytes with fibroblasts; actives raise or lower the signal. An outline of the steps:
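Dose the keratinocyte/fibroblast co-culture, wait 24 h, measure ICAM-1 by ELISA, then fit increases or decreases against DMSO. Cytotoxicity is checked in parallel cultures by SRB total-protein staining.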

On to `c1ccc2sc(SSN3CCOCC3)nc2c1`, for which the AC50 (usually the midpoint of the concentration-response curve, whichever way the signal moves) in assay [1] is 20 µM (active); in assay [3], 10.6 µM (active); in assay [5], 6.71 µM (active); in [6], 4.44 µM (active); in [8], 7.7 µM (active); in assay [9], 1.41 µM (active). In addition, the AC50 in assay [10] was 9.39 µM (active); in assay [11], 7.52 µM (active); in [12], 10.7 µM (active); in assay [16], 4.82 µM (active); in [17], 23.8 µM (active); in [18] it was 10.3 µM (active). Besides, the outcome in [2], in assay [4], in [7], in assay [13], in assay [14] and in [15] was inactive.
As to `Clc1cc(Cl)c(Cl)c(Cl)c1Cl`, the result in assay [1], in [2], in [3], in assay [4], in assay [5] and in [6] was inactive. The result in assay [7], in assay [8], in assay [9], in assay [10], in [11] and in assay [12] was inactive. Moreover, the result in [14], in assay [15], in [16], in assay [17] and in assay [18] was inactive.
Consider `CC(c1cc(C(C)(C)C)cc(C(C)(C)C)c1O)c1cc(C(C)(C)C)cc(C(C)(C)C)c1O`, for which the outcome in [1], in [2], in assay [3], in assay [4], in [5] and in assay [6] was inactive. Further, the outcome in assay [7], in assay [8], in assay [9], in assay [10], in [11] and in assay [12] was inactive. The result in assay [14], in assay [15], in assay [19], in assay [17] and in [18] was inactive. In assay [16], the AC50 was 0.358 µM (active).
As for `Fc1ccc(Br)cc1`, the result in assay [1], in assay [2], in [3], in [4], in assay [5] and in assay [6] was inactive. For the same compound, the result in assay [7], in assay [8], in assay [9], in assay [10], in assay [11] and in [12] was inactive. Moreover, the outcome in assay [14], in assay [15], in [16], in assay [17] and in assay [18] was inactive.
Regarding `Cc1ccc([N+](=O)[O-])cc1N`, the outcome in assay [1], in assay [2], in assay [3], in [4], in assay [5] and in assay [6] was inactive. Moreover, the result in assay [7], in assay [8], in [9], in [10], in assay [11] and in assay [12] was inactive. Also, the result in [13], in [14], in [15], in [16], in assay [17] and in [18] was inactive.
With `CC1=CC=C(C(C)C)CC1`, the result in assay [1], in [2], in assay [3], in [4], in assay [5] and in [6] was inactive. Moreover, the result in assay [7], in assay [8], in assay [9], in assay [10], in assay [11] and in assay [12] was inactive. Further, the result in assay [14], in assay [15], in assay [16], in [17] and in assay [18] was inactive.
